Data on 14 molecules can be found in PubChem BioAssay (NCI).

Test systems include T-47D breast; BT-549 breast; MDA-MB-435 melanoma; SW-620 colon; HCT-116 colon; HCC-2998 colon; KM12 colon; MDA-MB-468 breast; MCF7 breast.
Holding throughout (test): NCI-60 one-dose screen, 48 h (100 = growth as untreated, 0 = no growth, -100 = all killed)
Common to all, as to conditions: 10 µM unless noted

About 83,000 compounds went through this panel and 20% of them were active in at least one assay; those are over-represented in the sample as a whole.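 Method: cells in 96-well plates; compound added at one concentration; 48 h incubation; percent growth measured; values under 10 scored active.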 Values without a mark were called inactive. Active and inactive are the calls of the source.

`COc1ccc(N=Nc2c(N)nn3c(N)c(C#N)c(-c4ccc(C)cc4)nc23)cc1`: the growth was 7.1% (active) with T-47D breast; 56.2% in the experiment with BT-549 breast; 56.6% with MDA-MB-435 melanoma; 67.2% with SW-620 colon; 45.4% with HCT-116 colon; 73% in the experiment with HCC-2998 colon. For the same molecule, the growth is 43.5% in the experiment on KM12 colon and 32.4% with MDA-MB-468 breast.

Regarding `Cc1ccc2nc(SCc3ccccc3F)n(-c3ccccc3)c(=O)c2c1`, the growth was 81.4% in the experiment with T-47D breast; 107% with BT-549 breast; 111% in the experiment with MDA-MB-435 melanoma; 89.2% in the experiment with MCF7 breast; 68.2% with HCT-116 colon; 109% with HCC-2998 colon. In addition, the results for the growth with KM12 colon and in the experiment with MDA-MB-468 breast were 93.7% and 89.3%, respectively.

In the case of `Cc1ccc2c(c1)nc(-c1ccccc1)n2CC(=O)N=Nc1c(O)[nH]c2ccc(Cl)cc12`, the growth with T-47D breast was -79.4% (active); in the experiment with BT-549 breast it was -72% (active); with MDA-MB-435 melanoma it was -14.2% (active); in the experiment on SW-620 colon, 0.844% (active); in the experiment with HCT-116 colon it was -82.5% (active); in the experiment on HCC-2998 colon it was -71.3% (active). Moreover, the growth was -56.2% (active) in the experiment with KM12 colon and -70.2% (active) with MDA-MB-468 breast.

Take `O=CNc1ccc(-n2cnc3cc(-c4ccc(O)cc4)ccc32)cc1`: the growth was 63.6% in the experiment on T-47D breast; 93.3% in the experiment with BT-549 breast; 82.8% in the experiment on MDA-MB-435 melanoma; 71.8% in the experiment with MCF7 breast; 85.6% in the experiment on HCT-116 colon; 102% with HCC-2998 colon. In addition, the figures for the growth in the experiment with KM12 colon and in the experiment with MDA-MB-468 breast were 32.4% and 86.1%, respectively.

For the molecule `Clc1ccccc1Nc1nnc(-c2c[nH]c3ccccc23)o1`, the growth with T-47D breast was 27.3%; in the experiment on BT-549 breast it was 25.1%; with MDA-MB-435 melanoma, -44.2% (active); with MCF7 breast, 14.9%; with HCT-116 colon, 8.25% (active); in the experiment on HCC-2998 colon, 6.55% (active). The growth in the experiment with KM12 colon is 15%.

Regarding `CC(C)(C)OC(=O)N1C/C(=C\c2ccc(F)cc2)C(=O)/C(=C/c2ccc(F)cc2)C1`, the growth with T-47D breast is 14.4%; with BT-549 breast it was -88.1% (active); with MDA-MB-435 melanoma, -82.6% (active); in the experiment on MCF7 breast it was -66.5% (active); in the experiment on HCT-116 colon, -81.5% (active); in the experiment with HCC-2998 colon, -98% (active). The growth in the experiment on KM12 colon is -90.7% (active); in the experiment with MDA-MB-468 breast it was -82.3% (active).

With `Cc1cc(C2(c3cc(C)c(OCC(O)CNc4c(C)n(C)n(-c5ccccc5)c4=O)cc3C(C)C)OC(=O)c3ccccc32)c(C(C)C)cc1OCC(O)CNc1c(C)n(C)n(-c2ccccc2)c1=O` (stereo unspecified), the growth was 1.64% (active) with T-47D breast; 27.3% with BT-549 breast; 12.5% with MDA-MB-435 melanoma; 18.4% in the experiment with SW-620 colon; 5.4% (active) in the experiment with HCT-116 colon; 36.8% in the experiment with HCC-2998 colon. For the same molecule, the growth in the experiment on KM12 colon is 16.5%; with MDA-MB-468 breast, -13.9% (active).

As to `O=C(c1ccc(O)cc1)C1[C@H](c2ccc(Cl)cc2)[C@@H](c2ccccc2)NC12C(=O)Nc1ccccc12` (stereo partly specified), the growth in the experiment on T-47D breast was 11.7%; in the experiment with BT-549 breast, -50.7% (active); with MDA-MB-435 melanoma, -34% (active); with SW-620 colon it was -12.7% (active); with HCT-116 colon, -76.8% (active); with HCC-2998 colon, -61.1% (active). For the same molecule, the values for the growth with KM12 colon and with MDA-MB-468 breast were -13.7% (active) and -45.2% (active), respectively.

With `CCOC(=O)/C(F)=C/C1CC1CCc1ccc(OCC)cc1` (stereo unspecified), the growth in the experiment on T-47D breast was 74.7%; in the experiment with BT-549 breast, 106%; in the experiment with MDA-MB-435 melanoma, 99%; with SW-620 colon, 92%; with HCT-116 colon it was 93.7%; in the experiment on HCC-2998 colon, 90.5%. Further, the figures for the growth with KM12 colon and in the experiment on MDA-MB-468 breast were 83.9% and 71.6%, respectively.

For `N/C(=N\c1nc2ccccc2s1)NC(=O)Nc1ccccc1F`, the growth was 31.1% in the experiment with T-47D breast; 30.2% in the experiment on BT-549 breast; -18.1% (active) with MDA-MB-435 melanoma; 43% in the experiment on SW-620 colon; 10.2% in the experiment on HCT-116 colon; 45.9% with HCC-2998 colon. The growth is 22.6% in the experiment on KM12 colon and -12.3% (active) with MDA-MB-468 breast.

Turning to `O=C1Nc2ccccc2/C1=C\c1ccc(OCC(=O)c2ccc(Br)cc2)cc1`, the growth was 46.9% with T-47D breast; 56.6% with BT-549 breast; 70.5% with MDA-MB-435 melanoma; 27.4% in the experiment on MCF7 breast; 55.4% in the experiment with HCT-116 colon; 85.1% in the experiment on HCC-2998 colon. In addition, the growth was 77.3% in the experiment with KM12 colon and 52.4% in the experiment on MDA-MB-468 breast.

Consider `CN(C)c1nc(NCCNS(=O)(=O)c2ccc(C(=O)/C=C/c3ccc(C(F)(F)F)cc3)cc2)nc(N2CCOCC2)n1`, for which the growth is -61.2% (active) in the experiment on T-47D breast; -20.8% (active) with BT-549 breast; -59.4% (active) in the experiment with MDA-MB-435 melanoma; -76.7% (active) with SW-620 colon; -91.4% (active) with HCT-116 colon; -97.6% (active) in the experiment with HCC-2998 colon. In addition, the growth in the experiment with KM12 colon was -80.7% (active); with MDA-MB-468 breast, -96.1% (active).

On to `Cn1cc(-c2cc3nc(-c4cn(C)c5ncccc45)cc(N)n3n2)c2cc(F)ccc21`, for which the growth is 37.8% with T-47D breast; 35.4% in the experiment on BT-549 breast; 83.1% in the experiment with MDA-MB-435 melanoma; 68.2% in the experiment on MCF7 breast; 10.2% in the experiment with HCT-116 colon; 39.8% in the experiment with HCC-2998 colon. Besides, the growth in the experiment on KM12 colon was 61.8%; in the experiment with MDA-MB-468 breast, 7.65% (active).

For `CN1C(=O)C(O)(CC(=O)c2cc3ccccc3oc2=O)c2ccccc21` (stereo unspecified), the growth was 103% with T-47D breast; 105% in the experiment on BT-549 breast; 110% in the experiment with MDA-MB-435 melanoma; 101% with SW-620 colon; 92.7% in the experiment on HCT-116 colon; 109% in the experiment with HCC-2998 colon. Moreover, the values for the growth in the experiment on KM12 colon and in the experiment on MDA-MB-468 breast were 96.9% and 82.6%, respectively.
